We go through 6 compounds from PubChem BioAssay.

Calls of active or inactive are those of the source.

The target of test [1] is Albumin (Bos taurus) (UniProt P02769). Kind of test: compounds binding labelled BSA control protein – biochemical, small-molecule microarray, Alexa647 label, 635/667 nm fluorescence, artefact control for SMM control protein annotation, profiling panel (AID 1118).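 Note: score merges 667 nm emission intensity and signal-to-noise per printed compound spot.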 As to conditions: BSA-A647 binding, fluorescence 635 nm, higher = more signal.
A short description of test [2]: probe aXIP binding to arrayed compounds – biochemical, NeuroSMM set, 635/667 nm fluorescence, primary screen (AID 1119).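 Note: probe is the protein aXip251-270 applied at 1 µg/mL to compound-printed slides; binding of probe to printed compounds measured as 667 nm fluorescence plus signal to noise.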 The following applies: small-molecule microarray, higher = more signal, called active from +8 up or from −8 down.
The nature of test [3]: probe aNOTCH3 binding on compound microarray – biochemical, small-molecule microarray, 635/667 nm fluorescence, primary screen (AID 1120).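 Note: probe is a biotin-tagged antibody raised against NOTCH3 rather than NOTCH3 protein; score merges spot fluorescence near 667 nm with spot signal to noise.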 As to conditions: higher = more signal.
Test [4] in a line: probe aNOTCH2 binding on compound microarray – biochemical, small-molecule microarray, 635/667 nm fluorescence, primary screen (AID 1121).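 Note: score merges feature fluorescence read at 667 nm with its signal to noise.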 The following applies: higher = more signal.
The target of test [5] is Carbonic anhydrase 2 (Homo sapiens) (UniProt P00918). The test is described as follows: compounds binding carbonic anhydrase 2 – biochemical, small-molecule microarray, Alexa647-labelled CAII, profiling panel (AID 1122). As to conditions: CAII-A647 binding fluorescence, higher = more signal.
Test [6] is described as follows: COS7 lysate on small-molecule microarray, probe aHis, 635 nm (AID 1123).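 Note: z-score combines 667nm fluorescence intensity with signal-to-noise per printed compound spot.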 The following applies: COS7 cell lysate, fluorescence, higher = more signal.
Test [7] can be described thus: probe aLAP1 signal on lysate-treated microarray – cell lysate, small-molecule microarray, COS7 lysate, primary screen (AID 1124).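 Note: lysate comes from COS7 cells expressing LAP1 and is applied at 0.3 µg/mL; score merges spot fluorescence near 667 nm with signal-to-noise over triplicate slides.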 As to conditions: probe aLAP1, fluorescence, higher = more signal.
Test [8] has as its system Sam68 (KHDRBS1). The test is described as follows: compounds binding KHDRBS1 protein – biochemical, small-molecule microarray, 635 nm fluorescence, primary screen (AID 1125).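 Note: score merges 667 nm channel intensity with signal to noise over triplicate slides.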 The following applies: higher = more signal.
Test [9] deals with Chordin-like protein 2 (CHRDL2). The test is described as follows: compounds binding chordin-like 2 – biochemical, small-molecule microarray, 635 nm fluorescence, primary screen (AID 1126).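 Note: printed compound slides probed with Chrdl2 protein at 4 µg/mL for 1 h at 4 C; score merges 667 nm emission intensity with signal to noise over three replicate slides.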 As to conditions: fluorescence 635 nm, higher = more signal.
Test [10] deals with Concanavalin-A (Canavalia ensiformis) (UniProt P02866). Kind of test: compounds binding concanavalin A lectin – biochemical, small-molecule microarray, Alexa647 label, 635 nm, artefact control for SMM control protein annotation, primary screen (AID 1127).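 Note: z combines 667 nm emission intensity with signal-to-noise across three replicate slides.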 The following applies: ConA-A647 binding fluorescence, higher = more signal.
The nature of test [11]: compounds binding Alexa647 anti-His antibody – biochemical, small-molecule microarray, 635 nm fluorescence, artefact control for SMM control protein annotation, primary screen (AID 1128).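 Note: score merges feature fluorescence with signal-to-noise for each printed compound spot.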 The following applies: higher = more signal.
The subject of test [12] is Human papillomavirus type 1a E7 protein (residues 1-88). Kind of test: HPV1a E7 small-molecule binders, primary screen, biochemical, small-molecule microarray, residues 1-88, 635 nm (AID 1129). The following applies: small-molecule microarray binding, fluorescence 635 nm; higher = more signal.
In test [13] the target is Focal adhesion kinase 1 (Homo sapiens) (UniProt Q05397). Kind of test: PTK2 protein binding on printed compound slides – biochemical, small-molecule microarray, 635/667 nm fluorescence, BSA, DTT, primary screen (AID 1130).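 Note: composite of spot emission at 667 nm and signal to noise over triplicate slides.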 The following applies: 635 nm fluorescence, higher = more signal.
In test [14] the test system is Fibrinogen (Alexa647-labelled). The test is described as follows: Alexa647-fibrinogen binding to printed small molecules – biochemical, small-molecule microarray, 635/667 nm fluorescence, artefact control for SMM control-protein annotation, profiling panel (AID 1131).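 Note: z-score merges 667 nm fluorescence with per-spot signal-to-noise over triplicate slides.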 The following applies: fibrinogen-A647 binding fluorescence, higher = more signal.
The target in test [15] is Follistatin (Homo sapiens) (UniProt P19883). The test is described as follows: FST protein binding to printed compounds – biochemical, small-molecule microarray, 635/667 nm fluorescence, primary screen (AID 1132). The following applies: 635 nm fluorescence, higher = more signal.
Test [16] has as its target Fibroblast growth factor 2 (Homo sapiens) (UniProt P09038). The test is described as follows: basic fibroblast growth factor binding to printed compounds – biochemical, small-molecule microarray, 635/667 nm fluorescence, primary screen (AID 1133). As to conditions: FGF2, fluorescence 635/667, higher = more signal.
A short description of test [17]: JC-1 mitochondrial potential readout, lung cancer cells – cell-based, A549, JC-1 fluorescence, basal, 24 h, 100 nL, profiling panel (AID 1138).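 Note: A549 lung adenocarcinoma cells under basal conditions with no added stimulus; test concentration not given here.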 As to conditions: higher = more signal.
Test [18] relates to Lefty1. Kind of test: Lefty1 protein binding to printed compounds – biochemical, small-molecule microarray, 635/667 nm fluorescence, primary screen (AID 1139). The following applies: fluorescence 635/667, higher = more signal.
The subject of test [19] is wheat germ agglutinin (Triticum aestivum), Alexa647-labelled. The test is described as follows: Alexa647-WGA lectin binding to printed small molecules – biochemical, small-molecule microarray, 635/667 nm fluorescence, artefact control for SMM control-protein annotation, profiling panel (AID 1140).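 Note: score merges 667 nm feature emission with signal to noise over triplicate slides.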 As to conditions: WGA-A647 binding, 635 nm fluorescence, higher = more signal.

Test [20] has as its target Luciferin 4-monooxygenase (Photinus pyralis) (UniProt P08659). Kind of test: inhibition of purified Photinus pyralis luciferase – biochemical, luminescence, purified enzyme, 2006 set, primary screen (AID 1141).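 Note: cell-free assay with purified firefly luciferase at 100 ng per well in PBS; test concentration not given here.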 As to conditions: purified firefly luciferase, SteadyGlo luminescence, 30 min; higher = more signal, called active from +8 up or from −8 down.

Chain of Luciferin 4-monooxygenase (Photinus pyralis) (P08659 whole entry, looked up): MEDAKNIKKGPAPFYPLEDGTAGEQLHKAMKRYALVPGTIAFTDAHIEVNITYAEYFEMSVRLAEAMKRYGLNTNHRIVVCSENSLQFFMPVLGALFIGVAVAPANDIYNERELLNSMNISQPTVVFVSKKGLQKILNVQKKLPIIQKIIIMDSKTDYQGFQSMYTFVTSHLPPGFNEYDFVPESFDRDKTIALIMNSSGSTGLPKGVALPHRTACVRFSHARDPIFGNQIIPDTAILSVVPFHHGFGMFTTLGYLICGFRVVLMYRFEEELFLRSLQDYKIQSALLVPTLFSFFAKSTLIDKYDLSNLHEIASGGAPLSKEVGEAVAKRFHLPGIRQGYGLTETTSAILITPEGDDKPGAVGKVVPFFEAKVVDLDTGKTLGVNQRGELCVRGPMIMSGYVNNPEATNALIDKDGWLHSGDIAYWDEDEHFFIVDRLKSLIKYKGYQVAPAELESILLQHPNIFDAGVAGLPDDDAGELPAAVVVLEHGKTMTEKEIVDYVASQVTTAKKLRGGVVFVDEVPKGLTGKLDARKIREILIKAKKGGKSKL
Chain of Albumin (Bos taurus) (P02769 whole entry, looked up): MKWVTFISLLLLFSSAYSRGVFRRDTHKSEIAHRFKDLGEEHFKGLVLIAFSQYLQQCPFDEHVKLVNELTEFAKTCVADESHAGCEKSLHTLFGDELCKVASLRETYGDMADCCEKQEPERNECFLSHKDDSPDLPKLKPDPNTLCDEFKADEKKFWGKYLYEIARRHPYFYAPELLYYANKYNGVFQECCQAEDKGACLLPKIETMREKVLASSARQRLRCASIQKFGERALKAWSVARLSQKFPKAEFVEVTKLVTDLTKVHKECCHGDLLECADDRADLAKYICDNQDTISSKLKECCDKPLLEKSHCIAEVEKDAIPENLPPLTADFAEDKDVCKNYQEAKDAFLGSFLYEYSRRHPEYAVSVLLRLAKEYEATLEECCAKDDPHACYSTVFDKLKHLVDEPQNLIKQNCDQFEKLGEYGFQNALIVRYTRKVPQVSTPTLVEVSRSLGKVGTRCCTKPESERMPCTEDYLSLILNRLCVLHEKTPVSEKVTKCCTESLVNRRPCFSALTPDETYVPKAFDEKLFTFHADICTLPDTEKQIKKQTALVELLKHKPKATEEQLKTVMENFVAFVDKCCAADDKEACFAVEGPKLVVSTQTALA
Chain of Fibroblast growth factor 2 (Homo sapiens) (P09038 whole entry, looked up): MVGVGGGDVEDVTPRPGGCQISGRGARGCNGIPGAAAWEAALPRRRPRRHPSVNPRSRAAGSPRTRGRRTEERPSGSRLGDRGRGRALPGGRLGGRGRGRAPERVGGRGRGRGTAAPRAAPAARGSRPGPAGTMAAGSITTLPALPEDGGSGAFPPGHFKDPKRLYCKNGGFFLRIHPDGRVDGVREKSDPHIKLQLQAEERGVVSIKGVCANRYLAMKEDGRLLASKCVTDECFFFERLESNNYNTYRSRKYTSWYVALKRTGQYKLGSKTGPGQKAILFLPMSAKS
Chain of Concanavalin-A (Canavalia ensiformis) (P02866 whole entry, looked up): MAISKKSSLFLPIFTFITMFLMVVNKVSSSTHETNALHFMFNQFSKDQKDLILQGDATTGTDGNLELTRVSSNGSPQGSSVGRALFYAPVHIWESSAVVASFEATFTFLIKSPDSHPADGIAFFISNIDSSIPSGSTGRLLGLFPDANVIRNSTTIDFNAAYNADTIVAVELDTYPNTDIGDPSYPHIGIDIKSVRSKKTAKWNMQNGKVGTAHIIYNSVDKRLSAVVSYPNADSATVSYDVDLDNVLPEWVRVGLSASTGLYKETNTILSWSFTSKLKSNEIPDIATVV
Chain of Focal adhesion kinase 1 (Homo sapiens) (Q05397 whole entry, looked up): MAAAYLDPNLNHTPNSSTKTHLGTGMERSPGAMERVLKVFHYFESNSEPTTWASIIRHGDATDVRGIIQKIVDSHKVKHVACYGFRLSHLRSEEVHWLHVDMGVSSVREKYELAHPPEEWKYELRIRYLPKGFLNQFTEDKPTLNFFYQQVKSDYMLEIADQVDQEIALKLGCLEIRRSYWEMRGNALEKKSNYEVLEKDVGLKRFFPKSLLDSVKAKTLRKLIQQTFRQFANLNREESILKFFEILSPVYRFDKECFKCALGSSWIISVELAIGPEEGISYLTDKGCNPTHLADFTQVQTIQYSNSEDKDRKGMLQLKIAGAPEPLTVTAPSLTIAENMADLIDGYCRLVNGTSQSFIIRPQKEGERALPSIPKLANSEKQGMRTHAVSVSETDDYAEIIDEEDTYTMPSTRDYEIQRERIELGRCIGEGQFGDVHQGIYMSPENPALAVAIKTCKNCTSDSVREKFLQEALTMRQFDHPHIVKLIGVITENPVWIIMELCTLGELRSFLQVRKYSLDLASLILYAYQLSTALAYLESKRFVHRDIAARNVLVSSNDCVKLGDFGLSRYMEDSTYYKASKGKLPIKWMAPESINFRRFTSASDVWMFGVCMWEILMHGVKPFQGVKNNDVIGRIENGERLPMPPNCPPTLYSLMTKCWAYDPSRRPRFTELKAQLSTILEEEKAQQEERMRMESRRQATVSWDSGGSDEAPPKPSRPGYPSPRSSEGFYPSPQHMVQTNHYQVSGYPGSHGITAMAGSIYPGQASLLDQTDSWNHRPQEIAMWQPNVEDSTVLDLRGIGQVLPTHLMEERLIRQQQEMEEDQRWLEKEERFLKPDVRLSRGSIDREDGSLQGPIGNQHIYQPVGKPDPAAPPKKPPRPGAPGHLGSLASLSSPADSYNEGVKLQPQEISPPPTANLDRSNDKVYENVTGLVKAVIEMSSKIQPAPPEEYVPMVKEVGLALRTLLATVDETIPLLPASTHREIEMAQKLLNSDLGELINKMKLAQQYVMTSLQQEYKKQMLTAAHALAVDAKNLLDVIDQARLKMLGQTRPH
Chain of Follistatin (Homo sapiens) (P19883 whole entry, looked up): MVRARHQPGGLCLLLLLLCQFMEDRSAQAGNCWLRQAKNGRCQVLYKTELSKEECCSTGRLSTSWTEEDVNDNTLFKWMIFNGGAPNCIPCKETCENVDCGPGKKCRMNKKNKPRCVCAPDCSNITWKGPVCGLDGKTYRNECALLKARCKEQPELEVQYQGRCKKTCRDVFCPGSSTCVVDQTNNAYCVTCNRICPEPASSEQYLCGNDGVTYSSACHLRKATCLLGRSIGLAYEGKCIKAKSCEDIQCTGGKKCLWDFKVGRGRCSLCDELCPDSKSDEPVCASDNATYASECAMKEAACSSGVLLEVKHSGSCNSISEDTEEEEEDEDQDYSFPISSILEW

For `C=CCNC(=O)[C@H]1[C@@H]2C(=O)O[C@@H](c3ccccc3)[C@@H](c3ccccc3)N2[C@@H](c2ccccc2OCCO)[C@]12C(=O)N(C(=O)OCCOC)c1ccc(C#CCCO)cc12`, the composite z-score in [1] came out at 0.0097; in test [3] it was 0.142; in [4] it was 0.399; in [5] it was 0.417; in test [6] it was 1.79; in test [7] it was 0.665. Moreover, the composite z-score is 1.32 in [8]; 1.18 in test [9]; 1.11 in test [10]; 1.34 in [11]; 1.09 in [12]; 1.02 in test [13]. Further, the composite z-score in test [14] turned out to be 0.614; in [15], 1.42; in [16] it was 1.72; in test [18], 0.817; in test [19], 0.958. Also, in [2], the composite Z-score was 0.433 (inactive). For the same compound, the z-score is 1.7 in [17] and -1.66 (inactive) in test [20].

For `CC(C)(C)OC(=O)CC[C@@]12N=C(c3ccc(OCCCO)cc3)O[C@@H]1c1ccccc1N(Cc1ccccc1)C2=O`, the composite z-score in [1] is 0.0674; in test [3] it was -0.122; in [4], -0.0318; in [5], 0.434; in test [6], 1.67; in [7], 0.583. For the same compound, the composite z-score in test [8] was 1.15; in test [9] it was 0.145; in test [10], 1.05; in test [11] it was 2.92; in test [12], 1; in [13], 1.16. The composite z-score in test [14] worked out at 0.214; in [15], 1.39; in test [16] it was 0.54; in test [18], 0.345; in test [19], 0.036. In addition, the composite Z-score in [2] is 1.83 (inactive). The z-score in test [17] was 1.43; in test [20], -2.14 (inactive).

For `CCCCCN1CC=CC23O[C@@H]4/C=C\CCC(C)OC(=O)C4[C@H]2C(=O)N(CCCO)[C@@H]3C1=O` (stereo not given in full), the composite z-score in test [1] was -1.27; in test [3] it was -0.357; in test [4], -0.161; in test [5], 0.97; in [6], 0.1; in [7], 1.62. The composite z-score in test [8] is -0.237; in test [9] it was -1.15; in [10], -0.521; in [11], -1.7; in test [12] it was -0.719; in test [13] it was -0.249. In addition, the composite z-score in test [14] was -1.63; in test [15] it was -1.3; in test [16], -0.965; in test [18], -1.2; in [19], -1.08. Moreover, the composite Z-score in test [2] was 0.58 (inactive). Besides, the z-score is 0.684 in test [17] and -0.637 (inactive) in [20].

As for `CCCC[C@@H](O)C1=C(C)C[C@H]2C(=O)N(C)C(=O)[C@H]2[C@H]1CO`, the composite z-score was 0.799 in [1]; -0.132 in [3]; -0.112 in test [4]; 0.804 in [5]; 0.48 in test [6]; -0.198 in [7]. The composite z-score in test [8] is 0.705; in [9], -0.0576; in test [10], 0.0354; in test [11] it was 0.33; in [12], -0.196; in [13] it was 0.116. The composite z-score in [14] is 0.173; in test [15], 0.186; in test [16], 0.41; in [18], 0.776; in test [19], 1.12. The composite Z-score in test [2] is 0.475 (inactive). The values for the z-score in [17] and in test [20] were 1.52 and -1.41 (inactive), respectively.

`CCCNC(=O)[C@@H]1c2ccccc2C(=O)N(Cc2cc(C(F)(F)F)cc(C(F)(F)F)c2)[C@H]1c1ccc(CO)cc1`: the composite z-score in [1] was -0.419; in test [3], -0.0343; in test [4], -0.194; in [5], 0.422; in test [6], 0.64; in [7], 0.227. The composite z-score in test [8] is 0.679; in test [9], -0.608; in test [10], 0.234; in [11], 0.14; in test [12] it was 0.541; in test [13], 0.452. Besides, the composite z-score in test [14] is 0.0967; in test [15], 0.652; in [16], 0.213; in test [18] it was 0.0044; in test [19], 0.14. In addition, in [2], the composite Z-score is -0.251 (inactive). The z-score in test [17] is 0.904; in test [20], -0.831 (inactive).

In the case of `COc1ccc(C(=O)Nc2cccc(CN3C(=O)[C@@]4(O[C@@H](CCO)[C@H]([Si](C)(C)c5ccc(OC)cc5)[C@H]4C)c4ccccc43)c2)cc1`, the composite z-score was 0.558 in test [1]; -0.0343 in test [3]; -0.14 in [4]; 0.211 in test [5]; 0.421 in test [6]; 0.0002 in [7]. The composite z-score was 1.18 in [8]; -0.143 in [9]; 1.01 in [10]; 0.338 in test [11]; 1.07 in test [12]; -0.177 in [13]. Also, the composite z-score was 0.795 in [14]; 1 in [15]; -0.169 in test [16]; 0.143 in test [18]; 0.327 in [19]. In addition, the composite Z-score in [2] is -0.0927 (inactive). Also, the figures for the z-score in test [17] and in [20] were -1.29 and -1.96 (inactive), respectively.
